The values that follow come from PubChem BioAssay (NCATS).

Molecules are shown by their SMILES. “And” between values parts separate entries of the source, which are not always exact repeats. Identical values can stand only once. Results filed as inconclusive are left out. The source made the active and inactive calls. Unless noted, calls come from the whole dose curve; as a rule, active = well fitted curve in the direction sought with a large enough effect; inconclusive = small, poorly fitted or top-dose-only effect, or another doubt; inactive = no such curve, though single readings can be large; an effect the other way counts as inactive or inconclusive.

Assay [1] in a line: qHTS profiling of the MIPE4 collection as inhibitors of Plasmodium falciparum (DD2) proliferation (AID 743345; call rule not given here). The following applies: P. falciparum Dd2 in erythrocytes, SYBR Green DNA, 72 h; at 28.5 µM (top of the series) unless noted. The method in brief:
(§1)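 Erythrocytes infected with P. falciparum (0.3% parasitemia, 2.5% hematocrit) incubated with compounds 72 h at 37 C, 5% CO2. Lysis with saponin/Triton buffer containing SYBR Green I, overnight at room temperature in the dark; DNA fluorescence (485/535 nm) normalised to 0.29 uM artemisinin and DMSO.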

Assay [2] is described as follows: qHTS profiling of the MIPE4 collection as inhibitors of Plasmodium falciparum (DD2) proliferation (Rep 2) (AID 743346; call rule not given here). Conditions: P. falciparum Dd2 in erythrocytes, SYBR Green DNA, 72 h; at 28.5 µM (top of the series) unless noted. An outline of the steps:
as §1

A short description of assay [3]: qHTS profiling of the MIPE4 collection as inhibitors of Plasmodium falciparum (HB3) proliferation (AID 743347; call rule not given here;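 note: plate controls were DMSO vehicle wells for no effect and artemisinin wells for full effect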). Conditions: P. falciparum HB3 in erythrocytes, SYBR Green DNA, 72 h; at 28.5 µM (top of the series) unless noted. An outline of the steps:
as §1

Assay [4] is described as follows: High-throughput drug toxicity screening in the BPDCN cell line Gen2.2 (AID 1224824; call rule not given here;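 note: cells exposed to compounds for 48 h before reading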). The following applies: Gen2.2 BPDCN cells; at 45.8 µM (top of the series) unless noted. The method in brief: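 CellTiter-Glo luminescence after 48 h compound exposure of Gen2.2 cells; percent activity set with DMSO as 100% and bortezomib (9.2 uM final) as 0%. Cells seeded at 500 per well, RPMI + 10% FBS, 37 °C.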

Assay [5] can be described thus: High-throughput drug toxicity screening in the BPDCN cell line Cal-1 (AID 1224825; call rule not given here). The following applies: Cal-1 BPDCN cell viability, qHTS; at 45.8 µM (top of the series) unless noted. An outline of the steps:
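Cal-1 cells, 500 per well in phenol-red-free RPMI with 10% FBS, exposed to compounds for 48 hours at 37C, 5% CO2. Viability read by CellTiter-Glo luminescence; percent activity normalized to DMSO (100%) and 9.2 uM bortezomib final (0%).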

Assay [6] is described as follows: qHTS assay for measurement of the activity of small molecule inhibitors on Zika virus induced Caspase-3 activity in human iPSC derived neural progenitor cells (hNPCs) (AID 1224857). Note: % of control where 0% means no effect; nearly all actives have a fitted effect of over 65% in size. The method in brief:
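Human iPSC-derived neural progenitor cells pretreated 1 hr with compounds, then infected with Zika virus (2 FFU/cell) for 6 hours at 37 C. Caspase-3/7 measured by Caspase-Glo luminescence; % inhibition calculated from induction scaled to uninfected (0%) and infected (100%) wells.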

Assay [7] can be described thus: qHTS assay for measurement of the activity of small molecule inhibitors on Zika virus induced Caspase-3 activity in human astrocytoma cells (AID 1224859).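 Note: plate controls were ZIKV-infected untreated cells for no effect and uninfected cells for full effect.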 The method in brief:
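SNB-19 astrocytoma cells, 250/well, pretreated 1 h with compounds, then Zika virus at 2 FFU/cell for 6 h at 37 C; Caspase-Glo 3/7 luminescence after 30 min; percent inhibition normalised to uninfected and infected controls.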

Assay [8] is described as follows: qHTS Screen of the MIPE 4.0 Collection Against Ewings Sarcoma (TC71) (AID 1259253). Note: nearly all actives have a fitted effect of over 40% in size. Note: potency is the fitted concentration of half-maximal effect. The method in brief:
(§2)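 Dose series incubated 48 h with cells in RPMI plus 5% FBS, glutamine and penicillin/streptomycin; cell viability then quantified via CellTiter-Glo.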

The nature of assay [9]: qHTS Screen of the MIPE 4.0 Collection Against Ewings Sarcoma (EW8) (AID 1259255).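 For viability: 100% = DMSO-treated cells and 0% = medium-only wells without cells.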 Note: nearly all actives have a fitted effect of over 35% in size. Note: potency is the fitted concentration of half-maximal effect. The method in brief: as §2
A short description of assay [10]: qHTS assay to identify small molecule inhibitors of chordoma cells - UCH-2 (AID 1259356). Note: % is set by controls: 0 for no effect and ±100 for the full control effect.
The nature of assay [11]: qHTS Screen of the MIPE 4.0 Collection Against Ewings Sarcoma (TC32) (AID 1259256). Note: nearly all actives have a fitted effect of over 45% in size. Note: potency is the fitted concentration of half-maximal effect. The method in brief:
as §2

Assay [12] in a line: qHTS assay to identify small molecule inhibitors of chordoma cells - UCH-1 (AID 1259355). Note: % is set by controls: 0 for no effect and ±100 for the full control effect; nearly all actives have a fitted effect of over 55% in size. The method in brief:
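Cells (800/well) were seeded and left overnight at 37 C, 5% CO2, then treated with drugs at 15 concentrations plus a combination mix of auranofin, camptothecin, doxorubicin, rubitecan and topotecan. Viability after 48hr was read by CellTiter-Glo luminescence.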

The nature of assay [13]: P-glycoprotein substrates identified in KB-3-1 adenocarcinoma cell line, qHTS therapeutic library screen (AID 1346986). Note: % is set by controls: 0 for no effect and ±100 for the full control effect; nearly all actives have a fitted effect of over 60% in size. The following applies: outcome: dose series up to 44.5 µM unless noted. The method in brief:
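Compounds were tested in dose-response against KB-3-1 and KB-8-5-11 cells at 37 degree C for 72 h, and viability was measured by luminescence. AC50 values came from curve fitting with class-based activity calls.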

Regarding `COc1ccccc1N1CCN(CC(O)COc2cccc3ccccc23)CC1` (centres undefined), the parasite growth remaining, % of DMSO control (lower = more inhibition) in assay [1] was 98.8%. For the same compound, the parasite growth, % of control (lower = inhibition) in assay [2] was 65.8%. This compound registered a growth, % of control in assay [3] of 74.7%. Further, the cell viability, % of control (lower = more cytotoxic) in assay [4] is 156%. In addition, the viability (% of control) in [5] was found to be 112%. Also, the Potency result in assay [6], in [7] and in assay [9] was “inactive” in each case. Further, in assay [8], the Potency is 16.6 µM (active). The result in [10] was inactive.

With `COc1ccc2[nH]cc(CCNC(C)=O)c2c1`, the parasite growth remaining, % of DMSO control (lower = more inhibition) in assay [1] is 107% and 104%. Further, the growth, % of control in assay [3] is 79.2% and 70.9%. Besides, the cell viability, % of control (lower = more cytotoxic) in assay [4] came to 132%. Moreover, the viability (% of control) in assay [5] came out at 65.3%. Besides, the Potency entry in assay [6] and in assay [7] was “inactive” throughout. Also, the Potency in [8] was 1.05 µM (active); in [9], 2.96 µM (active); in [11], 3.32 µM (active). Further, the result in assay [10] was inactive.

Turning to `O=C(c1ccc(OCCN2CCCCC2)cc1)c1c(-c2ccc(O)cc2)sc2cc(O)ccc12`, in assay [1], the parasite growth remaining, % of DMSO control (lower = more inhibition) was 32.9%. The compound also registered a growth, % of control in [3] of 9.13%. Also, the cell viability, % of control (lower = more cytotoxic) in assay [4] was found to be 67.1%. Besides, in assay [5], the viability (% of control) was 40.4%. Also, the Potency entry in assay [6], in assay [7] and in assay [12] was “inactive” each time. Moreover, the Potency in assay [8] was 7.43 µM (active); in assay [11], 8.33 µM (active). Further, the compound was classed as inactive in assay [10] and in assay [13].

In assay [2], `Cc1cc(C(C)(C)C)cc(C)c1CC1=NCCN1` displayed a parasite growth, % of control (lower = inhibition) of 17.1%. Besides, the cell viability, % of control (lower = more cytotoxic) in [4] was 20.6%. Also, in [5], the viability (% of control) turned out to be 12.2%. Moreover, the Potency result in assay [6], in [7], in assay [8], in assay [9] and in assay [11] was “inactive” throughout. The compound was classed as inactive in assay [10].

For the compound `Nc1nc2c(ncn2COC(CO)CO)c(=O)[nH]1`, the parasite growth remaining, % of DMSO control (lower = more inhibition) in [1] came to 92.5%. Also, the parasite growth, % of control (lower = inhibition) in assay [2] turned out to be 84.9%. Moreover, in assay [3], the growth, % of control stood at 49%. Moreover, the cell viability, % of control (lower = more cytotoxic) in assay [4] came to 5.03%. Further, the viability (% of control) in assay [5] amounted to 3.13%. Moreover, the Potency result in [6], in assay [7], in [11] and in assay [12] was “inactive” in each case. For the same compound, the Potency in [8] was 23.5 µM (active). Also, the outcome in assay [10] was inactive.

In the case of `CC#C[C@]1(O)CC[C@H]2[C@@H]3CCC4=CC(=O)CCC4=C3[C@@H](c3ccc(N(C)C)cc3)C[C@@]21C`, the parasite growth remaining, % of DMSO control (lower = more inhibition) in assay [1] came out at 45.8%. Besides, the parasite growth, % of control (lower = inhibition) in assay [2] was determined as 11.9%. In assay [3], this compound gave a growth, % of control of 6.33%. Also, the cell viability, % of control (lower = more cytotoxic) in [4] is 6.18%. Also, the viability (% of control) in assay [5] worked out at 5.97%. Also, the Potency result in assay [6] and in [7] was “inactive” throughout. The Potency in [8] is 0.264 µM (active); in assay [9] it was 0.418 µM (active); in [11], 0.264 µM (active). The call in assay [10] was inactive.

With `COc1cc2nc(N(C)CCCNC(=O)C3CCCO3)nc(N)c2cc1OC` (centres undefined), the parasite growth remaining, % of DMSO control (lower = more inhibition) in assay [1] was determined as 88.3%. In assay [3], this compound came in with a growth, % of control of 67.3%. For the same compound, in [4], the cell viability, % of control (lower = more cytotoxic) was found to be 230%. For the same compound, the viability (% of control) in assay [5] worked out at 115%. In addition, the Potency result in [6], in assay [7], in [8], in assay [9] and in assay [11] was “inactive” in each case. For the same compound, the outcome in [10] was inactive.

Turning to `NS(=O)(=O)c1cc2c(cc1Cl)NCNS2(=O)=O`, the parasite growth remaining, % of DMSO control (lower = more inhibition) in assay [1] amounted to 53.5%. Besides, in assay [3], the growth, % of control is 40.8%. Also, the cell viability, % of control (lower = more cytotoxic) in assay [4] came out at 159%. Also, in assay [5], the viability (% of control) was found to be 125%. The Potency result in [6], in assay [7], in [8], in [9] and in [11] was “inactive” throughout. For the same compound, the compound was called inactive in [10].

Consider `CCCNCC(O)COc1ccccc1C(=O)CCc1ccccc1` (centres undefined), for which the parasite growth remaining, % of DMSO control (lower = more inhibition) in assay [1] was found to be 6.97%. Further, the parasite growth, % of control (lower = inhibition) in [2] amounted to 15.6%. For the same compound, the growth, % of control in [3] worked out at 6.85%. For the same compound, in [4], the cell viability, % of control (lower = more cytotoxic) came out at 6.23%. In assay [5], the viability (% of control) was determined as 1.7%. In addition, the Potency result in [6], in assay [7] and in assay [12] was “inactive” in each case. Besides, the Potency is 14.8 µM (active) in assay [8] and 20.9 µM (active) in assay [9]. Moreover, the outcome in [10] was inactive.

As to `CCCCc1oc2ccccc2c1C(=O)c1cc(I)c(OCCN(CC)CC)c(I)c1`, the parasite growth remaining, % of DMSO control (lower = more inhibition) in assay [1] was determined as 6.54%. Moreover, the parasite growth, % of control (lower = inhibition) in assay [2] came out at 19.3%. The compound also registered a growth, % of control in assay [3] of 8.19%. In addition, in assay [4], the cell viability, % of control (lower = more cytotoxic) was determined as 84.7%. In addition, the viability (% of control) in [5] stood at 8.13%. Further, the Potency result in [6] and in [7] was “inactive” in each case. Besides, the Potency is 8.33 µM (active) in assay [8], 9.35 µM (active) in assay [9] and 8.33 µM (active) in assay [11]. In addition, the outcome in assay [10] was inactive.
